Assay outcomes as filed in PubChem.
D2 PAM-1 – Beta-Arrestin HTS for Positive Allosteric Modulators of the Human D2 Dopamine Receptor: Potentiators. 360,000 compounds, 0.23% hits. potentiation, % (no concentration beside the values). D(2) dopamine receptor (Homo sapiens), P14416. DiscoveRx D2 beta-arrestin cells, luminescence, 90 min; 100% = 57 uM dopamine signal; in the data active = potentiation above about 50%
Target sequence (P14416 whole entry, looked up): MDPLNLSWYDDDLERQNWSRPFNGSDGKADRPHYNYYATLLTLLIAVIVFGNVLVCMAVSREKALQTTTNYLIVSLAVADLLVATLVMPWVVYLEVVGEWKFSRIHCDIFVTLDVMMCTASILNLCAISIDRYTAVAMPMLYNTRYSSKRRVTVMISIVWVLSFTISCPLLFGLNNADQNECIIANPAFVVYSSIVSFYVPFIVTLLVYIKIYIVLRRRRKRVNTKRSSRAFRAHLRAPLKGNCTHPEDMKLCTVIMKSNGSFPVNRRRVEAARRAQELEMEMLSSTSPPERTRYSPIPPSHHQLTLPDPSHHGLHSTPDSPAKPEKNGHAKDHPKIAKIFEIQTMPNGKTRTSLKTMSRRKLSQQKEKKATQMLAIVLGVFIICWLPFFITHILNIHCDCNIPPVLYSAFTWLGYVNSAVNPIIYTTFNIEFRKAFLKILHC
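PathHunter D2 cells, attached overnight at 37 deg C, received compound in DMSO plus dopamine at EC20 (50 nM final) for 90 min at 37 deg C. Beta-arrestin recruitment was read as luminescence after 1 h with detection reagent at ambient temperature.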
D2 PAM-2 – HTS Assay for Positive Allosteric Modulators of the Human D2 Dopamine Receptor: Primary Screen for Potentiators | D(2) dopamine receptor (Homo sapiens), P14416 | HEK293 T-REx D2, calcium flux, EC20 dopamine potentiation | potentiation, % at 10 µM | 340,000 compounds, 0.34% hits;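 active = potentiation over 3 SD above the plate norm, cut at about 30% in these data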; also: 0% is about no effect
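Tetracycline-induced Hek293 Trex D2 cells, force-coupled to calcium, loaded with no-wash calcium dye. Compound added with 180 s kinetic read for agonism, then EC20 dopamine and a further 180 s read for potentiation.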
D2 antag – HTS Assay for Allosteric Antagonists of the Human D2 Dopamine Receptor: Primary Screen for Antagonists. D(2) dopamine receptor (Homo sapiens), P14416. HEK293 TREx D2 cells, calcium flux, dopamine EC80. inhibition, % at 10 µM. 340,000 compounds, 2% hits; in the data active = inhibition above about 30%; inactive = below that, where a call was filed; also: 0% is about no effect
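Antagonism is scored as inhibition of an EC80 dopamine-evoked calcium signal in a force-coupled, tetracycline-inducible HEK293 T-REx D2 line, with compound present 180 s before agonist.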
D2 ag-1 – Beta-Arrestin HTS for Positive Allosteric Modulators of the Human D2 Dopamine Receptor: Agonists | D(2) dopamine receptor (Homo sapiens), P14416 | DiscoveRx PathHunter D2 beta-arrestin, luminescence, 90 min; 100% = 57 uM dopamine signal | activation, % (test concentration not listed) | 360,000 compounds, 0.084% hits; in the data active = activation above about 40%
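Agonist mode: compounds alone added to overnight-plated D2 PathHunter cells for 90 min at 37 C, with 57 uM final dopamine (EC100) defining full response. Beta-arrestin recruitment detected by chemiluminescent reagent, read after 1 h at ambient temperature.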
D2 ag-2 – HTS Assay for Allosteric Agonists of the Human D2 Dopamine Receptor: Primary Screen for Agonists | D(2) dopamine receptor (Homo sapiens), P14416 | HEK293 T-REx D2 cells, calcium flux agonist mode | activation, % at 2 µM | 340,000 compounds, 0.53% hits;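 active = activation over 3 SD above normal in the single-dose calcium agonist read, cut at about 30% in these data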; also: 0% is about no effect
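In this primary screen, compounds producing a positive calcium signal within 180 s of addition to tetracycline-induced, force-coupled HEK293 Trex D2 cells are flagged; cells are dye-loaded with a no-wash calcium kit beforehand.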
Numbers without * were called inactive. Hits are enriched below; roughly 2.4% of the tested compounds scored in any of these assays.

What do the screens show for `COc1ccc(C(C(=O)NC2CCCC2)N(C(=O)c2ccoc2C)c2ccc(C)cc2)cc1` (configuration not stated)?
D2 PAM-1: -17; D2 PAM-2: -4; D2 antag: 50*; D2 ag-1: -1; D2 ag-2: -1

Results for CCOc1ccc(CCNC(=O)c2ccc(Cn3c(=O)c4cccn4c4cccnc43)cc2)cc1 ?
D2 PAM-2: 0; D2 ag-2: 1

Results for CCN(CC)c1ccc(NC(=O)c2cccn2-c2nnc(N3CCCCC3)s2)c(C)c1 ?
D2 PAM-2: -7; D2 ag-2: 10

What do the screens show for `CCCOc1ccccc1N/C(N)=N/c1nc(C)cc(C)n1`?
D2 PAM-1: -10; D2 PAM-2: -8; D2 antag: 31*; D2 ag-1: 0; D2 ag-2: 1

How did COc1cc(NC(=O)C2CCC(CNc3c(N4CCCCC4)c(=O)c3=O)CC2)cc(OC)c1 (configuration not stated) do in these assays?
D2 PAM-1: -1; D2 PAM-2: 4; D2 ag-1: 5

How did COc1ccc(CNC(=O)CCCc2cn(C)c3ccccc23)c(OC)c1 do in these assays?
D2 PAM-2: 7; D2 ag-2: 0

Results for O=C(NN1CCN(Cc2ccccc2)CC1)c1ccc(Cl)cc1 ?
D2 PAM-1: -27; D2 PAM-2: -38; D2 antag: 67*; D2 ag-1: 0; D2 ag-2: 2

How did COCCNC(=O)CSc1nc2cc3c(cc2c(=O)n1CCCC(=O)NCc1ccc2c(c1)OCO2)OCO3 do in these assays?
D2 PAM-2: 9

How did O=C(Nc1ccc2nc(SCC(=O)N3CCc4ccccc43)sc2c1)c1ccccc1 do in these assays?
D2 ag-2: 0

Results for COc1ccccc1CNCC(=O)Nc1ccc(N2CCOCC2)cc1 ?
D2 PAM-1: -4; D2 PAM-2: -14; D2 antag: 3; D2 ag-1: -1; D2 ag-2: 33*

How did CCOC(=O)c1cc(C(C)(C)C)nc(SC)c1C#N do in these assays?
D2 PAM-1: -16; D2 PAM-2: 7; D2 antag: -17; D2 ag-1: -6; D2 ag-2: -1

Results for C[N+]1(CC(=O)Nc2ccc(F)cc2)CCN(C(=O)c2ccco2)CC1 ?
D2 PAM-1: -8; D2 PAM-2: 43*; D2 antag: -2; D2 ag-1: -1; D2 ag-2: 0

What do the screens show for `COc1cc(C#Cc2c(-c3cncn3C)n(C)c3ccc(-c4cnc(N5CCOCC5)nc4)cc23)cc(OC)c1`?
D2 PAM-1: -7; D2 ag-1: -2

What do the screens show for `OC(CN1CCN(c2ccccn2)CC1)Cn1c2ccccc2c2ccccc21` (configuration not stated)?
D2 PAM-1: -6; D2 PAM-2: -19; D2 antag: 2; D2 ag-1: 8; D2 ag-2: 2

Results for COCCN1C(=O)/C(=C/c2ccc(N3CCCC3)cc2)SC1=S ?
D2 PAM-1: -9; D2 PAM-2: 5; D2 antag: 9; D2 ag-1: -5; D2 ag-2: 41*

Results for CCc1nnc2n1N=C(c1ccc(OC)cc1)CS2 ?
D2 PAM-1: -7; D2 PAM-2: 4; D2 antag: 34*; D2 ag-1: -3; D2 ag-2: 0

What do the screens show for `O=C(CSc1nnc(-c2ccco2)n1-c1ccccc1)N1CCN(C(=O)c2ccco2)CC1`?
D2 PAM-1: 1; D2 antag: 65*; D2 ag-1: -2; D2 ag-2: 2

What do the screens show for `CC(NC(=O)CN1C(=O)c2ccccc2C1=O)c1ccccc1` (configuration not stated)?
D2 PAM-1: -8; D2 ag-1: -2
